Experimental data: PubChem BioAssay (NCATS)
Inconclusive results are not listed. Where a call stands in place of a potency, no number is given. Calls of active or inactive are those of the source. The call rests on the fitted dose curve; in most records, active means well fitted inhibition curve with a large enough effect; inconclusive means small, poorly fitted or top-dose-only effect; inactive means no such curve, though single readings can be large or run the other way.

The molecules below were run against Retinaldehyde dehydrogenase 3 (Homo sapiens) (UniProt P47895) (assay: qHTS for Inhibitors of the Aldehyde Dehydrogenase Family (ALDH1A3) Primary screen (AID 2061315)). Conditions: ALDH inhibition qHTS; series mostly up to 56 µM.

| SMILES | Potency |
| --- | --- |
| Cc1ccc(NS(=O)(=O)c2ccc(Cl)cc2)cc1C | inactive |
| COc1cccc(NS(=O)(=O)c2ccc(C)cc2)c1C(=O)Nc1nc(-c2ccccc2)cs1 | inactive |
| COc1ccc2[nH]c(=O)c3c(c2c1)OC(C)(C)C=C3 | inactive |
| COc1cc(F)c(F)c(Nc2ccc(I)cc2F)c1NS(=O)(=O)C1(CC(O)CO)CC1 (stereo not given) | inactive |
| CC(=O)c1ccc(-c2csc(N3CCC(C(N)=O)CC3)n2)cc1 | inactive |
| Cc1cc(C)nc(NC(=S)N2CCN(c3ccc(C(=O)O)cc3)CC2)c1 | inactive |
| Cc1nc(-c2ccccc2C(C)C)nc(NCc2ccc(-c3cccnc3)cc2)c1C | inactive |
| CN1CCOc2cc(S(=O)(=O)N3CCN(S(=O)(=O)c4c(F)cccc4F)CC3)cnc21 | inactive |
| NC(=O)C1CCN(c2nnc(-c3ccc(Br)cc3)s2)CC1 | inactive |
| Cc1cc(C)nc(NC(=S)N2CCN(c3ccc(C(F)(F)F)cc3Cl)CC2)c1 | inactive |
| O=S1(=O)N=C(Oc2ccccc2-c2ccccc2)c2ccccc21 | inactive |
| N=c1c2c(ccn1CCc1ccccc1)Oc1ccc3ccccc3c1C2c1ccccc1 (stereo not given) | inactive |
| COc1cc(OC)cc(-c2csc(N3CCC(C(N)=O)CC3)n2)c1 | inactive |
| Cc1ccc(C(=O)Nc2ccc(N3CCOCC3)cc2)cc1 | inactive |
| Cc1nc(NCCO)c2nc(-c3ccccc3)n(CCN(C)C)c2n1 | inactive |
| CC(=O)N[C@H](C(=O)N[C@@H](C)C(=O)N[C@H](C#N)CC(=O)O)C(C)C | inactive |
| FC(F)(F)c1cccc(-c2ccc(CNc3nc(-c4ccccc4C(F)(F)F)nc4ccccc34)cc2)c1 | inactive |
| FC(F)(F)c1cccc(N2CCN(C(=S)Nc3cccnc3)CC2)c1 | inactive |
| O=C(NC1CCCc2c1cnn2-c1ccc(F)cc1F)C1CC1 (stereo not given) | inactive |
| Fc1ccccc1-c1nc(NCc2ccc(-c3cccnc3)cc2)c2ccccc2n1 | inactive |

| SMILES | Potency |
| --- | --- |
| COc1ccc2cc3cc(C(=O)Nc4ccc(F)cc4)sc3nc2c1 | inactive |
| Cc1ccc(NS(=O)(=O)c2ccc3c(c2)N(C)CCO3)cc1C | inactive |
| O=C(Nc1ccccn1)c1sc2ccccc2c1Cl | inactive |
| O=C(OCc1c(-c2ccccc2)no[n+]1[O-])c1ccccc1 | inactive |
| Cc1ccc(S(=O)(=O)Nc2cccnc2C(=O)Nc2nc(-c3ccccc3)cs2)cc1 | inactive |
| CNC1CCC(N(Cc2ccc(OC)c(-c3ccc(C#N)cc3)c2)C(=O)c2sc3ccccc3c2Cl)CC1 (stereo not given) | inactive |
| Cc1ccc(OCCn2c(CCNC(=O)c3ccc(C#N)cc3)nc3ccccc32)cc1 | inactive |
| N#Cc1nonc1-c1ccccc1 | inactive |
| O=C(OCC#CCSc1nnc(-c2cccc3ccccc23)o1)c1cnc[nH]1 | inactive |
| FC(F)Oc1ccc(C2=Nn3c(nnc3-c3ccccc3Cl)SC2)cc1OCC1CC1 | inactive |
| Cc1cccc(C(=O)NCC(=O)OC(C(=O)Nc2cc(C(F)(F)F)ccc2Cl)c2ccccc2)c1 (stereo not given) | inactive |
| Cc1ccc(-c2c(C(=O)CF)n(CCCO)c3ncnc(N)c23)cc1 | inactive |
| Cc1cc2c(s1)c1cnn(Cc3ccc(Br)cc3)c(=O)c1n2C | inactive |
| Fc1cccc(CSc2nc3ncc(Br)cc3[nH]2)c1 | inactive |
| Cc1ccc2c(c1)/C(=C\c1cc(Cl)c(O)c(Cl)c1)C(=O)N2 | inactive |
| Cn1c2ccsc2c2cnn(Cc3ccc(F)cc3)c(=O)c21 | inactive |
| Cc1cccc(C2N=C(Nc3nc4ccccc4o3)NC3=C2C(=O)CCC3)c1 (stereo not given) | inactive |
| Cc1ccnc(NC(=S)N2CCN(c3cccc(N(C)C)c3)CC2)c1 | inactive |
| N#Cc1nc(Nc2cccc3ccccc23)nc(NC2CCCC2)n1 | inactive |
| O=C1C[C@]23C=CCN4CCC5c6cc7c(cc6N1[C@@]5(CC2)C43)OCO7 (stereo not given in full) | inactive |
